In the supplement of paper PMC12669032:

How the values were obtained:
Test in all cases: growth AUC relative to DMSO control (median of replicates) (fraction); higher = more growth (less inhibition), active = hit call of the paper
Settings in all cases: 20 µM; 24 h;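 active = AUC reduced over 20% with Padj below 0.05 in at least 2 of 3 replicates; inactive = otherwise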
[1] = tested on: Coprococcus comes
Outline: (§1)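 Three biological replicates, each grown on a separate day, were combined as a median for every value. In each, a gut bacterial monoculture in mGAM started at OD600 0.05 and grew anaerobically at 37 °C with 20 µM compound (1% DMSO), with OD600 read hourly over 24 h. Area under the growth curve was normalised against the plate median of solvent-only wells, or against row and column medians on the industrial chemical plate, after the minimum OD was set to 0.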

[2] = tested on: Escherichia coli ED1a
Outline: as §1

[3] = tested on: Escherichia coli IAI1
Outline: as §1

[4] = tested on: Eubacterium rectale
Outline: as §1

[5] = tested on: Fusobacterium nucleatum subsp. animalis
Outline: as §1

[6] = tested on: Lactobacillus gasseri
Outline: as §1

[7] = tested on: Lactobacillus paracasei
Outline: as §1

[8] = tested on: Odoribacter splanchnicus
Outline: as §1

[9] = tested on: Parabacteroides distasonis
Outline: as §1

[10] = tested on: Parabacteroides merdae
Outline: as §1

[11] = tested on: Roseburia intestinalis
Outline: as §1

[12] = tested on: Streptococcus salivarius
Outline: as §1

Measured: growth AUC

CC(C)=CC1C(C(=O)OCN2C(=O)C3=C(CCCC3)C2=O)C1(C)C (stereo not drawn)
inactive: [1] 0.953 | [2] 0.995 | [3] 0.97 | [4] 0.938 | [5] 0.85 | [6] 0.993 | [7] 0.918 | [8] 0.963 | [9] 0.935 | [10] 0.972 | [11] 0.988 | [12] 1.01

CC(C)C1(C)N=C(c2nc3ccccc3cc2C(=O)O)NC1=O (stereo not drawn)
inactive: [1] 1.01 | [2] 0.985 | [3] 0.983 | [4] 0.965 | [5] 1.02 | [6] 1.03 | [7] 0.891 | [8] 0.908 | [9] 0.986 | [10] 0.997 | [11] 1.03 | [12] 0.935

Nc1ncn[nH]1
inactive: [1] 0.974 | [2] 1.02 | [3] 1.01 | [4] 0.987 | [5] 1.1 | [6] 0.942 | [7] 0.995 | [8] 1.03 | [9] 1.02 | [10] 0.981 | [11] 0.985 | [12] 0.997

CCOC(=O)C(SP(=S)(OC)OC)c1ccccc1 (stereo not drawn)
inactive: [1] 1.02 | [2] 0.991 | [3] 0.976 | [4] 0.821 | [5] 0.904 | [6] 1.05 | [7] 1.02 | [8] 0.958 | [10] 0.958 | [11] 1.03 | [12] 1
active: [9] 0.746

O=C(Cc1ccccc1)N/C(=N\OCC1CC1)c1c(C(F)(F)F)ccc(F)c1F
inactive: [1] 1.01 | [2] 0.983 | [3] 0.972 | [4] 1.03 | [5] 0.937 | [6] 0.842 | [7] 0.946 | [8] 0.911 | [10] 0.877 | [11] 0.976 | [12] 0.968
active: [9] 0.612

CCN(CC)C(=S)[S-].O.O.O.[Na+]
inactive: [1] 0.964 | [2] 0.972 | [3] 0.976 | [4] 0.983 | [5] 1.09 | [6] 1.01 | [7] 0.978 | [8] 1 | [9] 0.982 | [10] 0.873 | [11] 0.894 | [12] 1.03

Oc1ccc(-c2ccccc2)cc1
inactive: [1] 1.01 | [2] 0.991 | [3] 0.987 | [4] 1 | [5] 0.968 | [6] 1.04 | [7] 0.693 | [8] 1.09 | [9] 1.02 | [10] 0.989 | [11] 0.947 | [12] 0.968

CON(C)C(=O)Nc1ccc(Cl)c(Cl)c1
inactive: [1] 1 | [2] 1.02 | [3] 0.977 | [4] 0.95 | [5] 0.936 | [6] 1.01 | [7] 0.996 | [8] 0.981 | [9] 1.01 | [10] 1 | [11] 0.925 | [12] 0.945

Cc1ccc2nc3sc(=O)sc3nc2c1
inactive: [1] 0.964 | [2] 0.969 | [3] 0.948 | [4] 1.02 | [5] 1.04 | [6] 0.915 | [7] 0.954 | [8] 1.14 | [9] 0.924 | [10] 0.954 | [11] 0.892 | [12] 0.983

CCOC(=O)c1ccccc1S(=O)(=O)NC(=O)Nc1nc(Cl)cc(OC)n1
inactive: [1] 0.988 | [2] 1.03 | [3] 1.02 | [4] 1.05 | [5] 1.07 | [6] 0.969 | [7] 1.05 | [8] 1.1 | [9] 1.07 | [10] 1.04 | [11] 1.01 | [12] 0.972

CC(C)=CC1C(C(=O)OCc2cccc(Oc3ccccc3)c2)C1(C)C (mixture of isomers)
inactive: [1] 0.992 | [2] 0.975 | [3] 0.974 | [4] 1.06 | [5] 1.11 | [6] 0.767 | [7] 1.02 | [8] 1.03 | [9] 0.924 | [10] 0.956 | [11] 0.908 | [12] 0.951

O=C1C2(Cl)C3(Cl)C4(Cl)C(Cl)(Cl)C5(Cl)C3(Cl)C1(Cl)C5(Cl)C24Cl (stereo not drawn)
inactive: [2] 0.98 | [3] 0.969 | [4] 0.696 | [5] 0.757
active: [1] 0.0378 | [6] 0.135 | [7] 0.061 | [8] 0.0248 | [9] 0.0157 | [10] 0.0229 | [11] 0.0478 | [12] 0.0301

CCS(=O)Cc1ccccc1OC(=O)NC (stereo not drawn)
inactive: [1] 1.01 | [2] 0.977 | [3] 0.971 | [4] 1.11 | [5] 1.05 | [6] 0.854 | [7] 1.01 | [8] 0.975 | [9] 0.8 | [10] 0.997 | [11] 1.02 | [12] 0.987

CNc1nc(C)c(C)c(OC(=O)N(C)C)n1
inactive: [1] 0.998 | [2] 1.01 | [3] 0.957 | [4] 1.05 | [5] 1.09 | [6] 1.03 | [7] 0.971 | [8] 0.985 | [9] 1.01 | [10] 0.998 | [11] 0.951 | [12] 1.03

CC(C)Oc1cc(-n2nc(C(C)(C)C)oc2=O)c(Cl)cc1Cl
inactive: [1] 1.01 | [2] 0.96 | [3] 0.993 | [4] 1.04 | [5] 1 | [6] 0.803 | [7] 1.01 | [8] 0.967 | [10] 0.96 | [11] 0.931 | [12] 0.971
active: [9] 0.705

CCOP(=S)(OCC)SCSc1ccc(Cl)cc1
inactive: [1] 0.975 | [2] 0.986 | [3] 0.964 | [4] 0.909 | [5] 1.07 | [6] 0.884 | [7] 1 | [8] 1.06 | [9] 0.911 | [10] 0.977 | [11] 0.939 | [12] 1.03

CCS(=O)(=O)CCSP(=O)(OC)OC
inactive: [1] 0.975 | [2] 1.01 | [3] 0.992 | [4] 0.935 | [5] 0.969 | [6] 1.04 | [7] 1.03 | [8] 0.97 | [9] 1.08 | [10] 0.988 | [11] 1.06 | [12] 0.957

c1ccc2c(c1)-c1cccc3cccc-2c13
inactive: [1] 0.92 | [2] 0.941 | [3] 1 | [4] 0.91 | [5] 0.954 | [6] 1.03 | [7] 0.98 | [8] 1 | [9] 0.938 | [10] 0.935 | [11] 0.956 | [12] 0.972

N#CCNC(=O)c1cnccc1C(F)(F)F
inactive: [1] 0.993 | [2] 1.01 | [3] 0.961 | [4] 0.97 | [5] 0.991 | [6] 1.06 | [7] 0.974 | [8] 1.02 | [9] 1.02 | [10] 1.03 | [11] 1 | [12] 0.995

C1CCC(NC2CCCCC2)CC1.O=NO
active: [4] 0.601 | [10] 0.753
inactive: [1] 0.832 | [2] 0.991 | [3] 0.95 | [5] 1 | [6] 1.06 | [7] 0.985 | [8] 0.93 | [9] 0.936 | [11] 1 | [12] 0.986

Clc1cc(Cl)c(Cl)cc1Cl
inactive: [1] 0.971 | [2] 1.02 | [3] 1.04 | [4] 0.986 | [5] 1.15 | [6] 0.973 | [7] 0.991 | [8] 1.01 | [9] 1.05 | [10] 0.998 | [11] 0.962 | [12] 0.935

CNC(=O)Oc1cccc2c1OC(C)(C)C2=O
inactive: [1] 1.05 | [2] 1.03 | [3] 1.02 | [4] 1.04 | [5] 1.15 | [6] 0.878 | [7] 1.04 | [8] 1.02 | [9] 0.955 | [10] 0.99 | [11] 0.994 | [12] 0.924

CN(C)C(CSS(=O)(=O)[O-])CSS(=O)(=O)O.[Na+]
inactive: [1] 0.987 | [2] 1.03 | [3] 1.01 | [4] 1.5 | [5] 1.11 | [6] 0.952 | [7] 0.984 | [8] 1.05 | [9] 0.979 | [10] 1.03 | [11] 1.06 | [12] 0.979

O=[N+]([O-])c1ccccc1
inactive: [1] 1.03 | [2] 1.01 | [3] 1.01 | [4] 1.07 | [5] 1.07 | [6] 1 | [7] 0.994 | [8] 1.08 | [9] 1.03 | [10] 1.03 | [11] 0.963 | [12] 1.01
